Only some compounds are listed: those with a hit (about 1.1% of all), similar ones and a draw of the others.
Gli-Sufu antag: Gli-Sufu pathway antagonists, primary screen, luciferase luminescence, Sufu-KO-LIGHT cells, uHTS | 340,000 tested, 0.74% active | Sufu-KO-LIGHT fibroblasts, Gli luciferase reporter luminescence | inhibition, % at 5 µM;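 active means inhibition above about 55%, limit read from the data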;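 further: 0% = DMSO-treated cells and 100% = wells with medium but no cells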
LRH-1 inv ag: LRH-1 (NR5A2) inverse agonists, primary screen, cell-based, luminescence, HEK293T, StAR-luciferase reporter; LRH-1 transfected, 24 h; Nuclear receptor subfamily 5 group A member 2 (Homo sapiens), O00482; inhibition, % at 3.6 µM; AID 602396, 2012; 360,000 tested, 0.13% active;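 active means inhibition above the mean inhibition of all tested compounds plus 3 SD, cut at about 73% in these data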;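 further: 0% = DMSO wells and 100% = reporter-only cells lacking LRH-1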
Shn3 inh set2: reduction of Shn3 3'UTR firefly luciferase signal, primary screen, Schnurri-3 inhibitor project, cell-based, Clone20 osteoblasts, set 2; Clone20 osteoblast Shn3 3'UTR firefly luciferase, 24 h; inhibition, % at 12.5 µM; 360,000 tested, 0.52% active; AID 588674, 2011;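 active means mean inhibition of at least 75% with every replicate also reaching 75%; inconclusive means mean inhibition at least 75% but some replicate below; inactive means mean inhibition below 75%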;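 further: 0% = median of neutral control wells and 100% = pilot-screen positive control compound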
NCOA3 inh: SRC3 coactivator transcriptional activity inhibitors, primary screen, cell-based, luminescence; Nuclear receptor coactivator 3 (Homo sapiens), Q9Y6Q9; HEK293 GAL4-SRC3 luciferase reporter; inhibition, % at 3.6 µM; 360,000 tested, 0.17% active;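 active means inhibition above a per-campaign cutoff, the mean of all compounds plus 3 SD, cut at about 60% in these data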;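 further: 0% = DMSO-treated cells and 100% = gossypol-treated cells at 36 µM; higher means less SRC3-driven luciferase light from the GAL4 reporter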
SRC2 inh: inhibition of GAL4-SRC2 driven luciferase reporter, primary screen, SRC2 inhibitor project, cell-based, luminescence. inhibition, % at 9 µM. HEK293 GAL4-SRC2 luciferase reporter. 370,000 tested, 0.17% active;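 active means inhibition above the mean inhibition of all tested compounds plus 3 SD, set per campaign, cut at about 52% in these data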;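 further: 0% = DMSO treated cells and 100% = cells given Gossypol at 36 µM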
SRC1 inh: SRC1 coactivator transcriptional activity inhibitors, primary screen, cell-based, luminescence; HEK293 GAL4-SRC1 luciferase reporter; inhibition, % at 3.6 µM; 360,000 tested, 0.12% active; AID 588354, 2011;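 active means inhibition above the campaign mean plus 3 SD, with each screening campaign given its own cutoff, cut at about 60% in these data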;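 further: 0% = DMSO treated cells and 100% = gossypol at 36 µM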
Numbers without * were called inactive; ? = inconclusive; . = no result shown.

SMILES	Gli-Sufu antag	LRH-1 inv ag	Shn3 inh set2	NCOA3 inh	SRC2 inh	SRC1 inh
Cc1ccc(NC(=O)c2cc(C)n(-c3ccccc3)c2C)cc1	46	68	51	66*	56*	65*
CC(C)Cn1c(N)c(C(=O)CSc2ccc3c(c2)OCCO3)c(=O)n(C)c1=O	64*	10	86*	44	9	33
Cc1ccc(-c2nc3cc(N)ccc3o2)c(C)c1	-5	-69	-4	-72	-22	-103
COc1ccccc1NC(=O)CSCC(=O)N1c2ccccc2CCc2ccccc21	-5	-1	2	12	6	15
Cc1ccc(C(=O)Nc2cccc(C(F)(F)F)c2)cc1NC(=O)c1c[nH]c2cc(C(F)(F)F)ccc2c1=O	-8	-25	-15	-3	-1	-3
O=C(OCCN1CCN(C2CN(Cc3cn(Cc4ccccc4Cl)nn3)S(=O)(=O)C2)CC1)c1cc2ccccc2o1 (stereo unspecified)	.	.	.	.	7	.
O=C1C=CC2(C=C1)O[C@H](Cc1ccccc1)[C@@H](Cc1ccccc1)O2	43	71	97*	-190	54*	-204
CC1CCc2c(sc(NC(=O)CSc3ncn[nH]3)c2C#N)C1 (stereo unspecified)	33	47	50	53	82*	44
CN(C)c1nc(C=C(C#N)C#N)c(Cl)n1-c1ccc(F)cc1	6	-1	97*	3	-99	-17
Cc1c(C)c2ccc(OCC(=O)Nc3ccccn3)c(C)c2oc1=O	51	76*	94*	81*	69*	74*
O=C(Nc1ccc(F)cc1F)C1CCN(c2nnc(-n3cccc3)s2)CC1	.	.	.	.	4	.
CCc1nnc(NC(=O)c2nc(Cl)ccc2Cl)s1	-9	1	-2	-2	-17	-22
COc1ccc(-n2c(SCC(=O)N/N=C(/C)c3cccc(O)c3)nc3ccccc3c2=O)cc1	.	.	.	.	6	.
COc1cc(NC(=O)NCc2ccco2)ccc1-c1ccc(NC(=O)NCc2ccco2)cc1OC	1	38	83*	-63	-133	-247
O=C(C[C@H]1C/C=C\C[C@H](NC(=O)OCC2c3ccccc3-c3ccccc32)C(=O)O[C@@H](c2ccccc2)CNC1=O)NCCO	27	1	12	-21	-7	11
Cc1ccc(-n2c(-c3ccc(Br)cc3)c[n+]3c2CCc2ccc4cccnc4c2-3)cc1	87*	100*	91*	83*	-16	75*
COc1cccc(/C=N/NC(=O)c2cc3c(OC)ccc(OC)c3[nH]2)c1O	12	40	94*	12	36	31
COc1ccc(C(=O)Nc2nc3ccccc3[nH]2)cc1OC	-42	-91	-34	-64	-53	-78
Cn1c(=O)c2c(nc(CN3CCOCC3)n2CC(=O)c2ccccc2)n(C)c1=O	0	96*	-2	16	19	3
COc1ccc(/C=C2/SC(=S)N(CCCC(=O)Nc3ccc(O)cc3)C2=O)cc1	57*	32	7	15	31	21
O=C(Nc1ccc(F)c(Cl)c1)c1cc(C2CCCCN2C(=O)c2ccc(Cl)cc2)on1 (stereo unspecified)	.	-4	10	12	4	4
Cc1ccc(NC(=O)CO/N=C(\N)c2ccccc2)cc1C	10	-9	89*	-5	-27	-12
COc1ccc(CN(C)C(=O)C2CCCN(c3nc4ccccc4o3)C2)cc1 (stereo unspecified)	.	.	.	.	-15	.
C[C@H](O)[C@@H]1CN2CCc3c([nH]c4c(-c5ccc6c(c5)OCO6)cccc34)[C@@H]2C[C@@H]1N(C)C(=S)NCCc1ccccc1	.	.	.	.	26	.
Cc1ccc(NC(=O)O/N=C/c2c(C)nn(C(C)(C)C)c2C)cc1Cl	46	88*	.	92*	95*	91*
SMILES	Gli-Sufu antag	LRH-1 inv ag	Shn3 inh set2	NCOA3 inh	SRC2 inh	SRC1 inh
COc1ccccc1Sc1nc(-c2ccccn2)ncc1OC	6	0	26	14	14	-33
NC(=O)C1CCN(C2=C(Cl)C(=O)c3ccccc3C2=O)CC1	12	23	98*	4	4	-27
COc1cc(OC)c2cc(C(=O)N/N=C/c3cccc(OC)c3O)[nH]c2c1	14	1	96*	26	17	35
Clc1ccc([C@H]2OC[C@@]3(CNC4CCCCC4)CS[C@H](c4ccc(Cl)cc4)N23)cc1	.	.	.	.	16	.
CNC(=O)C[C@@H]1CC[C@@H]2[C@H](COc3ccc(NC(=O)c4cccc(F)c4)cc3C(=O)N2C)O1	.	.	.	.	-14	.
CCN(CC)c1ccc(/C=C/c2ccc3ccc(OC)cc3[n+]2CC)cc1	84*	74*	87*	51	-18	46
CS(=O)(=O)c1ncc(Cl)c(C(=O)Nc2ccc3ccccc3c2)n1	12	-59	96*	-43	13	-136
CCOC(=O)/C(C#N)=C(C)/C=C1\Sc2ccccc2N1CC	-38	-23	-55	-33	-57	-27
C=CCSc1nc2ccccc2n1C(=O)/C=C/c1cc(OC)c(OC)c(OC)c1	48	-28	97*	36	6	-7
O=C(N/N=C(\c1ccccc1)c1ccccn1)c1cccc([N+](=O)[O-])c1	91*	17	92*	16	.	7
CCc1nc(SCC(=O)Nc2nnc(CC)s2)c2c(=O)n(C)c(=O)n(C)c2n1	42	10	67	12	8	11
CCN(Cc1ccccc1)C(=O)C1C2C=CC3(CN(Cc4ccccc4)C(=O)C13)O2 (stereo unspecified)	.	.	.	.	-8	.
Cc1c(NC(=O)C2CCCN(S(=O)(=O)c3ccc(Cl)s3)C2)c(=O)n(-c2ccccc2)n1C (stereo unspecified)	.	.	.	.	15	.
COc1ccc(-c2cc(-c3nnc(SCC(=O)Nc4nccs4)n3N)[nH]n2)cc1	.	.	.	.	-33	.
COC(=O)[C@]12C[C@H](CC(=O)N3CCCCC3)C(=O)N(Cc3ccccc3)C1=C[C@H](COCc1ccccc1)O[C@@H]2C	.	.	.	.	3	.
Cc1cc(NC(=O)c2ccc(NS(=O)(=O)c3ccc(F)cc3)cc2)no1	.	.	.	.	2	.
COc1ccc(/C=N/Nc2cc(C)nc3ccccc23)cc1	55*	12	11	20	5	20
O=C(O)CCC(=O)Nc1ccc(N=Nc2ccccc2)cc1	3	-6	-4	0	.	-14
NS(=O)(=O)c1ccc(N=Nc2ccc(O)c3ncccc23)cc1	49	18	78	7	7	9
CC(C)(C)c1ccc(/C=N/Nc2ccc(C(=O)O)cc2)cc1	-10	57	50	64*	26	48
COc1ccc(NC(=O)c2cc([N+](=O)[O-])ccc2O)cc1	43	20	66	53	76*	51
